Data reported in PubChem BioAssay AID743364 (National Center for Advancing Translational Sciences (NCATS), 2014).

Experiment: qHTS profiling of inhibitors of Plasmodium falciparum (3D7) proliferation (acoustic dispense)
Settings: P. falciparum 3D7 in erythrocytes, SYBR Green, 72 h; series mostly up to 49.8 µM; activity change: at the top concentration; active = well fitted curve in the direction sought with a large enough effect; inactive = no such curve, though single readings can be large or run the other way
Text: Plasmodium falciparum is a virulent malarial parasite that kills 1-2 million people worldwide each year. Transmitted by mosquitoes, the sporozoite form of the parasite enters the blood stream to infect hepatocytes, where they become merozoites that infect red blood cells (erythrocytes). Within erythrocytes, merozoites begin a […] cycle of growth and division, after which the parasite is released to infect new red blood cells. Gametocytes, which form within erythrocytes as well, circulate in the bloodstream and are ingested by the mosquito, thereby completing the life cycle. To profile malarial isolates for differential chemical responses and to identify inhibitors of malarial growth, an assay that measures P. falciparum growth and replication within erythrocytes was employed. This assay uses a DNA binding fluorescent dye (SYBR Green) to detect parasite DNA following cell lysis. Because mature erythrocytes lack DNA, only Plasmodium-derived DNA is detected.
The SYBR Green viability assay was adapted from a method described previously (Plouffe et al., 2008). For screening 3 ul culture medium was dispensed into 1536 well black clear bottom plates (Aurora Biotechnologies) using a Multidrop Combi (Thermo Fisher Scientific Inc.), 23 nL of compounds in DMSO were added by an acoustic dispenser (EDC Biosystems), and 5 ul of erythrocytes infected with P. falciparum (0.3% parasitemia, 2.5% hematocrit final concentration) were added. The plates were incubated at 37 C in a humidified incubator in 5% CO2 for 72 h, and 2 ul lysis buffer (20 mM Tris HCl, 10 mM EDTA, 0.16% saponin, 1.6% triton X, 10X SYBR Green I supplied as 10,000X […] by Invitrogen) was added to each well. The plates were mixed for 25 sec with gentle shaking and incubated overnight at room temperature in the dark. The following morning, fluorescence intensity at 485(14) nm excitation and 535(25) nm emission wavelengths was measured on an EnVision (Perkin Elmer) plate reader. Plate reads were normalized relative to the control inhibitor (0.29 uM artemisinin) and vehicle (DMSO) wells present on each plate and then corrected by an algorithm using vehicle-only control plates at the beginning and end of the compound plate stack.

Activity change, inactive:
O[C@H](c1cc(C(F)(F)F)nc2c(C(F)(F)F)cccc12)[C@H]1CCCCN1 0.467% [at 23.2 µM]
CC[C@@]1(O)C[C@H](O[C@H]2C[C@H](N(C)C)[C@H](O[C@H]3C[C@H](O)[C@H](O[C@H]4CCC(=O)[C@H](C)O4)[C@H](C)O3)[C@H](C)O2)c2c(cc3c(c2O)C(=O)c2c(O)cccc2C3=O)[C@@H]1C(=O)OC -2.95%
COc1ccc(-c2cc3c(C)nc(N)nc3n(C3CCC(OCCO)CC3)c2=O)cn1 (stereo not given) -1.59%
Cc1ccc([N+](=O)[O-])cc1S(=O)(=O)N(C)N=Cc1cnc2ccc(Br)cn12 -0.0818%
CN(Cc1cnc2nc(N)nc(N)c2n1)c1ccc(C(=O)N[C@@H](CCC(=O)O)C(=O)O)cc1 -0.179%
Cn1cnc(=N)c2[nH]cnc21 0.814%
C[C@H]1c2cccc(O)c2C(O)=C2C(=O)[C@]3(O)C(O)=C(C(N)=O)C(=O)[C@@H](N(C)C)[C@@H]3[C@@H](O)[C@@H]21 -0.335%
Cc1nc2c(C#N)cccc2n1-c1ccc(C(=O)NC2CC2)s1 4.45%
CCC[C@H](Nc1nc(-c2ccc(NC(=O)NCC)c(OC)c2)ncc1C)c1cccnc1 1.52%
CCC(C=C[C@@H]1OC(=O)C=C[C@H]1C)=C[C@H](C)CC=CC(C)=C[C@@H](C)C(=O)[C@@H](C)[C@H](O)[C@@H](C)CC(C)=CC(=O)O 22.5% [at 1.88 µM]
COc1ncc(-c2ccc3nccc(-c4ccnnc4)c3c2)cc1NS(=O)(=O)c1ccc(F)cc1F -1.7%
OB1OCc2cc(F)ccc21 5.24%
CCCC[C@@H]1C[C@@H](C(=O)NC([C@H](C)Cl)[C@H]2O[C@H](S)[C@H](O)[C@@H](O)[C@@H]2O)N(C)C1 (stereo not given in full) 39.1%
Cn1cc(C2=C(c3c4n(c5ccccc35)CCC(CN)C4)C(=O)NC2=O)c2ccccc21 (stereo not given) 2.82%
CC(C)n1nc(-c2ccc3oc(N)nc3c2)c2c(N)ncnc21 -2.74%
CC1(CN2CCC(n3c(=O)[nH]c4ccccc43)CC2)OCc2ccccc2-n2cccc21 (stereo not given) -0.657%
CS[C@H]1SC[C@@H]2C(=O)N(C)[C@H](C(C)C)C(=O)OC[C@H](NC(=O)c3cnc4ccccc4n3)C(=O)N[C@H](C)C(=O)N(C)[C@@H]1C(=O)N(C)[C@H](C(C)C)C(=O)OC[C@H](NC(=O)c1cnc3ccccc3n1)C(=O)N[C@H](C)C(=O)N2C -0.723%
CO[C@H]1C=CC=C(C)C(=O)NC2=CC(=O)C(NCCN(C)C)=C(C[C@@H](C)C[C@H](OC)[C@@H](O)[C@@H](C)C=C(C)[C@@H]1OC(N)=O)C2=O 111%
COc1cc([C@@H]2c3cc4c(cc3[C@@H](O[C@@H]3O[C@@H]5CO[C@@H](c6cccs6)O[C@@H]5[C@H](O)[C@@H]3O)[C@H]3COC(=O)[C@H]23)OCO4)cc(OC)c1O -0.633%
C=CCn1c(=O)c2cnc(Nc3ccc(N4CCN(C)CC4)cc3)nc2n1-c1cccc(C(C)(C)O)n1 -0.259%
CC[C@H]1CN2CCc3cc(OC)c(OC)cc3[C@H]2C[C@@H]1C[C@@H]1NCCc2cc(OC)c(OC)cc21 -0.291%
COc1cc(C)c2c(Oc3cccc(C(F)(F)F)c3)c(OC)cc(NCCCC(C)N)c2n1 (stereo not given) -2.94%
COC(=O)[C@]12CCC(C)(C)C[C@@H]1[C@@H]1C(=O)C=C3[C@@]4(C)C=C(C#N)C(=O)C(C)(C)[C@@H]4CC[C@@]3(C)[C@]1(C)CC2 58.1%
FC(F)c1nc2ccccc2n1-c1nc(N2CCOCC2)nc(N2CCOCC2)n1 4.59%
CCn1nnc2c(N3CCOCC3)nc(-c3ccc(NC(=O)Nc4ccc(C(=O)N5CCN(C)CC5)cc4)cc3)nc21 1.28%
Cn1c(=O)n(-c2ccc(C(C)(C)C#N)cc2)c2c3cc(-c4cnc5ccccc5c4)ccc3ncc21 0.256%
CCN(CC)CCCC(C)Nc1ccnc2cc(Cl)ccc12 (stereo not given) -1.35%
CC(=O)Nc1nc(C)c(-c2ccc(Cl)c(S(=O)(=O)NCCO)c2)s1 -1.48%
CC(C)N=C(N)N=C(N)Nc1ccc(Cl)cc1 0.148%
C=C[C@@H]1CN2CCC1C[C@@H]2C(O)c1ccnc2ccc(OC)cc12 (stereo not given in full) 4.64%
CC[C@@]1([C@@H]2O[C@@H]([C@H]3O[C@@](O)(CO)[C@H](C)C[C@H]3C)C[C@H]2C)CC[C@H]([C@]2(C)CC[C@]3(C[C@H](O)[C@@H](C)[C@@H]([C@@H](C)[C@@H](OC)[C@H](C)C(=O)O)O3)O2)O1 -0.944% [at 23.2 µM]
Cc1[nH]c2ccccc2c1CCNCc1ccc(C=CC(=O)NO)cc1 -3.08%
CO[C@H]1O[C@@H]2O[C@@]3(C)CC[C@@H]4[C@@H](C)CC[C@@H]([C@H]1C)[C@@]24OO3 -0.464%
O=C1C(=O)c2ccccc2C(O)=C1C1CCC(c2ccc(Cl)cc2)CC1 (stereo not given) 0.134%
Cc1cnc(Nc2ccc(CN3CCOCC3)cc2)nc1Nc1cccc(S(=O)(=O)NC(C)(C)C)c1 -2.12%
COc1cc(NC(C)CCCN)c2ncccc2c1 (stereo not given) 0.981%
COc1ncnc(NS(=O)(=O)c2ccc(N)cc2)c1OC 115%
O=C1c2ccccc2-[n+]2ccc3c([nH]c4ccccc43)c21 9.49%
Cc1nc2cnc3ccc(C#Cc4cccnc4)cc3c2n1-c1ccc(C(C)(C)C#N)cc1 -0.261%
CCN[C@H]1C[C@H](C)S(=O)(=O)c2sc(S(N)(=O)=O)cc21 -1.4%
